D2 PAM-1 – potentiates the human D2 dopamine receptor allosterically | actives 0.23% (n = 360,000) | potentiation, % (no concentration beside the values) | DiscoveRx D2 beta-arrestin cells, luminescence, 90 min; 100% = 57 uM dopamine signal; in the data active = potentiation above about 50%; inconclusive = mostly about 30% to 49%
Target sequence (P14416 whole entry, looked up): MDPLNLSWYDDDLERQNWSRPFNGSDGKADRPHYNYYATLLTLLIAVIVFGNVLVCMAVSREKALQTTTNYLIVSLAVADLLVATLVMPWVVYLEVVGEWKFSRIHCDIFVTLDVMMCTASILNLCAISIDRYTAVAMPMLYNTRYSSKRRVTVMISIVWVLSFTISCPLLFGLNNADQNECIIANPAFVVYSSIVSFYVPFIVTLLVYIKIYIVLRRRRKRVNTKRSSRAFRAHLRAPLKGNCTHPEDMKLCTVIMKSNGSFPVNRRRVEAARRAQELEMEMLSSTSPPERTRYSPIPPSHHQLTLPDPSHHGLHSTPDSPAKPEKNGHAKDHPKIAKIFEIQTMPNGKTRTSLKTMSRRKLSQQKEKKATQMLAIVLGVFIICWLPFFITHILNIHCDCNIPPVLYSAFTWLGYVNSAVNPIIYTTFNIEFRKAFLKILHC
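D2 cells co-treated with compound plus 50 nM dopamine (EC20) for 90 min at 37 deg C to detect potentiation. Beta-arrestin recruitment was read as enzyme-fragment luminescence after 1 h at ambient temperature. Full response was set by 57 uM dopamine.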
LDHA block – LDHA (human) enzyme inhibition. P00338. purified LDHA, NADH/diaphorase-resazurin fluorescence; hits give low values. activity change, % (values are at about 110 or 230 µM). actives 0.15% (n = 480,000). AID 1347041; in the data active = activity change below about -30%; inconclusive = mostly about -25% to -30%;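 also: plate controls were DMSO wells for no effect and wells without enzyme for full effect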
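LDH5 2 nM; NADH 0.06 mM, pyruvate 0.2 mM; 200 mM Tris pH 7.4, EDTA, Tween-20; 5 min RT. Detection: diaphorase 0.133 mg/mL + resazurin 37 µM, fluorescence ex540/em590 at 0 and 20 min; normalized to enzyme-free and DMSO wells.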
D2 ag-1 – activates the human D2 dopamine receptor; P14416; activation, % at 2 µM; HEK293 T-REx D2 cells, calcium flux agonist mode; actives 0.53% (n = 340,000);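 active = activation over 3 SD above normal in the single-dose calcium agonist read, cut at about 30% in these data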; also: 0% is about no effect
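Calcium-flux readout, 1 cycle/sec over 180 s following compound pin transfer, in inducible HEK293 Trex D2 cells (force-coupled); dopamine controls included. Positive calcium responses during this window marked compounds as potential agonists.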
D2 ag-2 – human D2 receptor agonism in beta-arrestin assay; DiscoveRx PathHunter D2 beta-arrestin, luminescence, 90 min; 100% = 57 uM dopamine signal; activation, % (no concentration beside the values); actives 0.084% (n = 360,000); AID 624465; in the data active = activation above about 40%; inconclusive = between about 15% and that limit
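DiscoveRx PathHunter D2 beta-arrestin cells (2,100/well) attached overnight, then compound-stimulated 90 min at 37 C in HBSS/10 mM HEPES/0.1% Tween-20 buffer; beta-galactosidase complementation read by luminescence after 1 h at ambient temperature. Dopamine 57 uM final (EC100) as control.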
D2 antagonist – antagonizes the human D2 dopamine receptor. actives 2% (n = 340,000). inhibition, % at 10 µM. AID 485344. P14416. HEK293 TREx D2 cells, calcium flux, dopamine EC80; in the data active = inhibition above about 30%; inactive = below that, where a call was filed; also: 0% is about no effect
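Inhibition of EC80 dopamine-driven calcium flux, recorded kinetically, defines activity here; cells are a tetracycline-induced HEK293 T-REx line expressing force-coupled D2.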
D2 PAM-2 – positive allosteric modulators of human D2 dopamine receptor; P14416; HEK293 T-REx D2, calcium flux, EC20 dopamine potentiation; potentiation, % at 10 µM; actives 0.34% (n = 340,000);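 active = potentiation over 3 SD above the plate norm, cut at about 30% in these data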; also: 0% is about no effect
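Potentiation of an EC20 dopamine calcium response is measured in a force-coupled, tetracycline-inducible Hek293 Trex D2 line. Compound-only kinetic reads over 180 s flag agonists before dopamine addition.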
D3 arrestin ag – activates human D3 dopamine receptor beta-arrestin recruitment | shares compounds with D2 ag-1 | DiscoveRx D3 beta-arrestin cells, luminescence, 90 min | Potency, µM (doses to about 76.9 µM), for inactives: at the top dose activation, actives largely listed as activators | actives 4% (n = 2,300) | AID 720506;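 also: potency is read from the fitted curve at half-maximal effect; 100% = dopamine control response; nearly all actives have a fitted effect of over 70% in size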
D2 ag-3 – counter-screen for D3 agonists: human D2 dopamine receptor agonism; DiscoveRx PathHunter D2 beta-arrestin, luminescence, 90 min; response scale: percent relative to full dopamine signal; Potency, µM (series often up to 76.9 µM), for the others: at the top dose activation, actives largely listed as activators; actives 5.9% (n = 2,300); shares compounds with D2 ag-1; also: potency is read from the fitted curve at half-maximal effect; % of control where 0% means no effect; nearly all actives have a fitted effect of over 70% in size
The depositor's hits bear a star; ? = inconclusive; · = not tested or not shown. Compounds with a hit are over-represented: about 2.1% of the library has one in this group of screens. Unless noted, calls follow the shape of the dose curve; as a rule, active = well fitted activation curve with a large enough effect; inconclusive = small, poorly fitted or top-dose-only effect; inactive = flat fitted curve, though single readings scatter.

SMILES	D2 PAM-1	LDHA block	D2 ag-1	D2 ag-2	D2 antagonist	D2 PAM-2	D3 arrestin ag	D2 ag-3
Cc1nc2sc3c(c2c2nc(C(=O)NCc4ccco4)nn12)CC(C)(C)OC3	·	7.6	·	·	·	·	·	·
COc1ccc(CN2CCN(Cc3cc4ccccc4o3)CC2CCO)cc1C (stereo not drawn)	-18.8	-0.8	66.5*	?	24.7	-17.4	-0.7%	12.5%
S=C(NCc1ccc(Cl)cc1)NCc1cccs1	·	4.5	·	·	·	·	·	·
CCOC(=O)c1sc(NC(=O)c2c(CC)noc2C)nc1C	0.0	-17.2	0.1	-0.5	-0.3	-10.3	-1.8%	-0.9%
COc1ccc(C(=O)Nc2ccnn2Cc2cccs2)cc1S(=O)(=O)N(C)Cc1ccccc1	·	2.8	·	·	·	·	·	·
O=C(CCc1c[nH]c2ccccc12)Nc1ccc(Cl)c(Cl)c1	·	13.8	·	·	·	·	·	·
CCCCn1nc(C(=O)N2CCN(c3ncccn3)CC2)c2ccccc2c1=O	·	12.5	·	·	·	·	·	·
COc1ccccc1CNC(=O)c1cc(Br)ccc1O	·	-4.7	·	·	·	·	·	·
O=S(=O)(c1ccc(NC(=S)N/N=C/c2c3ccccc3cc3ccccc23)cc1)N1CCOCC1	-11.5	-1.2	-0.1	2.0	24.0	8.1	28.9%	12.5%
Cc1cccc(OCC(=O)Nc2cc(-c3nn(C)c(=O)c4ccccc34)ccc2N2CCCCC2)c1	·	-1.5	·	·	·	·	·	·
CCNCC(O)COCc1ccccc1OC (stereo not drawn)	·	1.2	·	·	·	·	·	·
Cc1ccc(S(=O)(=O)NCC2CCC(C(=O)NCC(=O)N3CCc4ccccc4C3)CC2)cc1 (stereo not drawn)	·	4.1	·	·	·	·	·	·
COc1ccc(Cn2c(SCc3ccc(C(=O)NCc4ccccc4F)cc3)nc3cccnc32)cc1	·	-1.0	0.7	·	·	16.2	·	·
Cc1cc2c(cc1C)CSC(c1cc(Br)cc(Br)c1O)SC2	·	0.6	·	·	·	·	·	·
CCc1ccc(CN2CCN(c3ncccn3)CC2)cc1	?	-10.0	76.6*	75.0*	94.8*	-19.1	?	0.562µM*
COc1ccc(Cl)cc1C(=O)N1CCN(c2ccccn2)CC1	-5.3	-3.8	-0.1	-1.8	-6.1	-9.0	·	·
Cc1ccc(Cn2c(N3CCN(C/C=C/c4ccccc4)CC3)nc3c2c(=O)[nH]c(=O)n3C)cc1	·	8.9	·	·	·	·	·	·
CCC1(c2ccccc2)NC(=O)N(CC(=O)NNC(=O)CCN2CCN(c3ccccc3)CC2)C1=O (stereo not drawn)	-10.0	-7.2	67.7*	12.5	88.6*	-41.5	11.5%	21.5%
CCOCCCNCc1ccc(Cl)cc1Cl	·	-7.4	·	·	·	·	·	·
OC(COCc1cccs1)CN1CCN(c2cccc(Cl)c2)CC1 (stereo not drawn)	-24.4	2.3	67.0*	?	43.4*	-19.9	2.8%	?
CCOC(=O)C1=C(CSc2nc(-c3ccncc3)ccc2C#N)OC(N)=C(C#N)C1c1ccc(OC)cc1 (stereo not drawn)	17.7	-5.4	-0.4	6.2	17.1	0.1	·	·
CCCCNC(=S)N/N=C(/C)c1ccccn1	·	-9.1	·	·	·	·	·	·
CCOc1cc(C2C(C#N)=C(N)SC(N)=C2C#N)ccc1OCCN1CCOCC1	-13.6	-1.5	-0.3	3.7	0.0	3.7	·	·
COc1ccc(OC2C(=O)N(c3ccc(C)c(C)c3)C2c2ccc(OC)c(OC)c2)cc1 (stereo not drawn)	1.8	-7.5	53.9*	-0.1	1.3	-21.7	-8.6%	-1.9%
Cc1ccc(/C=N/NC(=O)CNC(=O)c2cccs2)cc1	-6.0	-3.4	0.6	-1.2	-1.7	-4.5	·	·
SMILES	D2 PAM-1	LDHA block	D2 ag-1	D2 ag-2	D2 antagonist	D2 PAM-2	D3 arrestin ag	D2 ag-3
O=C(NC1CCCC1)c1sc(=S)n2c1[nH]c(=O)c1ccccc12	-13.9	7.7	4.4	-1.4	8.8	-3.3	·	·
CCOC(=O)C1CCN(CC(O)COc2ccc(C(C)=O)cc2)CC1 (stereo not drawn)	6.7	-0.5	41.0*	-6.5	30.8*	-15.3	4.4%	16.9%
Cc1cc(C(=O)NNC(=O)CCN2CCN(c3ccccc3)CC2)c2ccccc2n1	-1.8	-1.7	71.8*	3.9	66.9*	-23.9	15.9%	?
Cn1c(=O)c2[nH]c(N3CCN(Cc4ccc(F)cc4)CC3)nc2n(C)c1=O	·	9.1	·	·	·	·	·	·
O=C(c1c(F)cccc1F)N1CCN(CCOc2ccccc2)CC1	-8.9	-4.1	60.0*	0.7	21.5	-9.3	?	18.3%
C/C(Cn1cnc([N+](=O)[O-])n1)=N\NC(=O)c1ccc(O)cc1O	0.5	14.6	6.4	-4.3	-4.4	16.6	?	0.6%
N#CCCN(C(=O)COC(=O)COc1ccccc1Cc1ccccc1)c1ccccc1	1.1	-6.0	0.6	-2.3	7.1	-8.3	-6.4%	0.3%
CCOC(=O)c1c(N)n(-c2ccc(N)cc2)c2nc3ccccc3nc12	5.7	-2.5	44.0*	2.0	-1.0	-13.6	-12.5%	-7.4%
COc1cc(Cn2cnnn2)ccc1O	-14.4	-6.6	-0.3	-2.3	20.1	-4.4	2.2%	0.2%
O=S(=O)(c1ccc(OCC(O)CN2CCN(c3ccc(F)cc3)CC2)cc1)N1CCOCC1 (stereo not drawn)	-10.2	-9.5	75.9*	13.4	66.8*	-17.3	8.3%	?
CC(C)(C)OC(=O)N1CCC(NC(=O)c2nc[nH]c2C(=O)N2CCc3ccccc3C2)CC1	-6.6	1.4	·	-1.3	·	·	-3.0%	-2.5%
Cc1oc(-c2ccccc2)nc1C(=O)OCC(=O)NC1(C#N)CCCCC1	·	-3.5	·	·	·	·	·	·
Cc1onc(-c2c(Cl)cccc2Cl)c1C(=O)N1CCc2ccccc2C1	-8.1	-3.7	72.4*	-2.3	-0.2	-10.6	-2.4%	-1.1%
CN(C)CCNC(=O)C12CC3(C)CC(C)(CC(C)(C3)C1)C2	-28.6	-4.7	26.8	-0.6	1.6	-15.2	-16.2%	-3.4%
COc1ccccc1N1CCN(Cc2cccs2)CC1	-25.6	-17.5	18.0	-1.5	82.9*	-18.8	-27.3%	-2.9%
CCCN1CCC2(CC1)C(C#N)=C(N)Oc1c2sc2nc(C)cc(C)c12	-2.8	5.5	77.7*	11.4	95.9*	-21.2	21.8%	-2.4%
C=C(C)Cn1c(COc2ccccc2)nnc1SCC(=O)O	-15.0	-10.5	0.3	1.8	3.2	-2.0	·	·
COc1cccc2c1cc1c(=O)n(CC(=O)N3CCC(C)CC3)nc(C)n12	12.5	-2.0	·	?	·	-8.9	-4.3%	?
Cn1c(CC(=O)NCCO)c(Sc2ccccc2)c2ccccc21	-3.6	-8.1	50.3*	-4.7	-4.0	-22.5	-4.8%	-1.9%
O=C(Cn1cnc2ccccc2c1=O)N1CCN(Cc2ccc3c(c2)OCO3)CC1	-4.0	-1.0	49.9*	?	55.2*	-12.6	15.9%	?
COc1cc(CCC(=O)Nc2ccc3oc(-c4ccc(Cl)cc4)cc(=O)c3c2)on1	·	14.2	·	·	·	·	·	·
